Experimental data: ChEMBL document CHEMBL1961873, “Compounds: GSK PKIS; Assays: Nanosyn kinase panel” (2012)

Columns and labels:
[1] = target: Sphingosine kinase 1 (Homo sapiens) (UniProt Q9NYA1); conditions: at 1 µM;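 note: mean SPHK1 inhibition value reported from the GSK PKIS kinase panel screen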
[2] = target: T1, Sphingosine kinase 2 (Homo sapiens) (UniProt Q9NRA0); conditions: at 0.1 µM
T1 sequence (whole entry): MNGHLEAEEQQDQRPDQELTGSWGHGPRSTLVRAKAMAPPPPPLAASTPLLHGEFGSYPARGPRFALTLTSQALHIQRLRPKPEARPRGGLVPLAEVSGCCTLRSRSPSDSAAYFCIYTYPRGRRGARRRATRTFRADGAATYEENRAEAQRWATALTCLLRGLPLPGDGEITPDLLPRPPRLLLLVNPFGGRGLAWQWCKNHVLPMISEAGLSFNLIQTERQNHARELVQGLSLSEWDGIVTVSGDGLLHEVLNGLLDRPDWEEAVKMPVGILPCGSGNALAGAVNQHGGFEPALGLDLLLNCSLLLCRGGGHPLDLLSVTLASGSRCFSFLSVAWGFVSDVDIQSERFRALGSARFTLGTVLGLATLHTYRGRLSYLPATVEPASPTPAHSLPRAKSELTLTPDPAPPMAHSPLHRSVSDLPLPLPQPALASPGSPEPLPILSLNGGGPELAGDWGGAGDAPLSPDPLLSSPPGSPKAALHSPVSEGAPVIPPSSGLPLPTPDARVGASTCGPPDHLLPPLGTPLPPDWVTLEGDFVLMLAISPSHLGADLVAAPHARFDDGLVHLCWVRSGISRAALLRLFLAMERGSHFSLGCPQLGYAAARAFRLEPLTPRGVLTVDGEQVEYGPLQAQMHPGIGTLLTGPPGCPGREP

[3] = target: T1, Sphingosine kinase 2 (Homo sapiens); conditions: at 1 µM
[4] = target: Casein kinase II subunit alpha (Homo sapiens) (UniProt P68400); conditions: at 0.1 µM
Chain of Casein kinase II subunit alpha (Homo sapiens) (P68400 whole entry, looked up): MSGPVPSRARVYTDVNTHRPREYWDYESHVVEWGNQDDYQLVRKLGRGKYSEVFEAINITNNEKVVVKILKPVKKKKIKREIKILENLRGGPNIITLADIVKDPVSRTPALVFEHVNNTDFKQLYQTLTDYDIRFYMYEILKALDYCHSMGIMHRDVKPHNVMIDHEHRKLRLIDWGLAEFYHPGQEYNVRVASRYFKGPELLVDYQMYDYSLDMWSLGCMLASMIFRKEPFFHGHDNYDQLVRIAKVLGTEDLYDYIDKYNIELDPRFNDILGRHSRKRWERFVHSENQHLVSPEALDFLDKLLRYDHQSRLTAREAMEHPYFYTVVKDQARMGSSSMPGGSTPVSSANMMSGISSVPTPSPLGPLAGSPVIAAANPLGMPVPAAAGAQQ

[5] = target: Casein kinase II subunit alpha (Homo sapiens) (UniProt P68400); conditions: at 1 µM
[6] = target: T2, Inhibitor of nuclear factor kappa-B kinase subunit alpha (Homo sapiens) (UniProt O15111); conditions: at 0.1 µM
T2 sequence (whole entry): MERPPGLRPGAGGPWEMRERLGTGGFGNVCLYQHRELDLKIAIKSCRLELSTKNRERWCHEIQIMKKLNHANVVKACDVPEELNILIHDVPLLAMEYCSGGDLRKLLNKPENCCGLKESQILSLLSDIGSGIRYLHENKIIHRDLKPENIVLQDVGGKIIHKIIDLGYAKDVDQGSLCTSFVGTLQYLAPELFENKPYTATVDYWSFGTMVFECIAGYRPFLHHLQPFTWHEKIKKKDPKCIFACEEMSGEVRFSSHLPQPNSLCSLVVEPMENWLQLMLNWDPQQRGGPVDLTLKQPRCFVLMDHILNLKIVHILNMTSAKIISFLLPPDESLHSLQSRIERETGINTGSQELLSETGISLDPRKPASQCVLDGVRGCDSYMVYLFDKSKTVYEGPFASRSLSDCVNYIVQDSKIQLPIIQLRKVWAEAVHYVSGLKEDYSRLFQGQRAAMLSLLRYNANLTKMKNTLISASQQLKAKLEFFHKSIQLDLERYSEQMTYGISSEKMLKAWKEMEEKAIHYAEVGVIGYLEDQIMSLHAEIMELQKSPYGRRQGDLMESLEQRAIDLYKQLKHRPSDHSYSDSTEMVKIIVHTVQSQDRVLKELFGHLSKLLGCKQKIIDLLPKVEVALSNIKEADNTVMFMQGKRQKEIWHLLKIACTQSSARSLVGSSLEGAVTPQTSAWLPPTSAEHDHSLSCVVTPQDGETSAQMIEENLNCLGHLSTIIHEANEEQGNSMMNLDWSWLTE

[7] = target: T2, Inhibitor of nuclear factor kappa-B kinase subunit alpha (Homo sapiens); conditions: at 1 µM
[8] = target: T3, Inhibitor of nuclear factor kappa-B kinase subunit beta (Homo sapiens) (UniProt O14920); conditions: at 0.1 µM
T3 sequence (whole entry): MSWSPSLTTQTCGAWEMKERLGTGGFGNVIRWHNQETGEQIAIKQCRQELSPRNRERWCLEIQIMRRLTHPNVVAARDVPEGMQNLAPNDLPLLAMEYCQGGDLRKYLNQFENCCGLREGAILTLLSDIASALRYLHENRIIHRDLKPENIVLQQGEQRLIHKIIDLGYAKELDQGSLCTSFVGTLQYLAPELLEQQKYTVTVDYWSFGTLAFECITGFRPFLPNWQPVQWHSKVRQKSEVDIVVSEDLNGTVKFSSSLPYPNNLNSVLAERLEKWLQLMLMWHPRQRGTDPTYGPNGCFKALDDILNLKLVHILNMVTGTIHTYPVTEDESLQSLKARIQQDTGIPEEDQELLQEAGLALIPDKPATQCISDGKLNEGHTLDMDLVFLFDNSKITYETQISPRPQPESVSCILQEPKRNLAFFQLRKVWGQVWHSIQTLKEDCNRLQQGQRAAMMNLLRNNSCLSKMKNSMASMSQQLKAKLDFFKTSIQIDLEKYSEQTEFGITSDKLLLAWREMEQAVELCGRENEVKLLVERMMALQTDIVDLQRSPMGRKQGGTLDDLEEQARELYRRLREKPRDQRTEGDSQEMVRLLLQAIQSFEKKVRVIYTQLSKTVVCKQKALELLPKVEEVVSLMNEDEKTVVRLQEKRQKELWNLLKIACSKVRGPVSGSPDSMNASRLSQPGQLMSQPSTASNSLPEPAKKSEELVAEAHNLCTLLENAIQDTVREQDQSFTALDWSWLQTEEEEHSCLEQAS

[9] = target: T3, Inhibitor of nuclear factor kappa-B kinase subunit beta (Homo sapiens); conditions: at 1 µM
[10] = target: T4, Inhibitor of nuclear factor kappa-B kinase subunit epsilon (Homo sapiens) (UniProt Q14164); conditions: at 0.1 µM
T4 sequence (whole entry): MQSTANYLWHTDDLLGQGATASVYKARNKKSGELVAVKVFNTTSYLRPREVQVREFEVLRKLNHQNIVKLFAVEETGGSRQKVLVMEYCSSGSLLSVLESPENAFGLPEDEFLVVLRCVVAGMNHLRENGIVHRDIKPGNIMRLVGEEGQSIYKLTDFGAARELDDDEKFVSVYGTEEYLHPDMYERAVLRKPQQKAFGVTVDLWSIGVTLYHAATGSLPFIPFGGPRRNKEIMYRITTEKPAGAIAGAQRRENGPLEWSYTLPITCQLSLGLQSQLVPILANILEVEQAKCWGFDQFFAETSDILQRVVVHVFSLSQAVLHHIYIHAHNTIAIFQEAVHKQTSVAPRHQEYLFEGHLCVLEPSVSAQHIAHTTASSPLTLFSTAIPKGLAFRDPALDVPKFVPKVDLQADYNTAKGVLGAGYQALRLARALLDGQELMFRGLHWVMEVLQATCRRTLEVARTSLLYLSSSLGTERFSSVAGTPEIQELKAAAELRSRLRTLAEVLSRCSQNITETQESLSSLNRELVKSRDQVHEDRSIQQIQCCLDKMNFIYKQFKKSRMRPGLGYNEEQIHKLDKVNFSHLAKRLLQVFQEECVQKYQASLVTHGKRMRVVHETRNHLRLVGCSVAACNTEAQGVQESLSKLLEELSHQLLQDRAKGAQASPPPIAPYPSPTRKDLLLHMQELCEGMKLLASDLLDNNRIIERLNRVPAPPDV

[11] = target: T4, Inhibitor of nuclear factor kappa-B kinase subunit epsilon (Homo sapiens); conditions: at 1 µM
[12] = target: T5, Serine/threonine-protein kinase Nek1 (Homo sapiens) (UniProt Q96PY6); conditions: at 0.1 µM
T5 sequence (whole entry): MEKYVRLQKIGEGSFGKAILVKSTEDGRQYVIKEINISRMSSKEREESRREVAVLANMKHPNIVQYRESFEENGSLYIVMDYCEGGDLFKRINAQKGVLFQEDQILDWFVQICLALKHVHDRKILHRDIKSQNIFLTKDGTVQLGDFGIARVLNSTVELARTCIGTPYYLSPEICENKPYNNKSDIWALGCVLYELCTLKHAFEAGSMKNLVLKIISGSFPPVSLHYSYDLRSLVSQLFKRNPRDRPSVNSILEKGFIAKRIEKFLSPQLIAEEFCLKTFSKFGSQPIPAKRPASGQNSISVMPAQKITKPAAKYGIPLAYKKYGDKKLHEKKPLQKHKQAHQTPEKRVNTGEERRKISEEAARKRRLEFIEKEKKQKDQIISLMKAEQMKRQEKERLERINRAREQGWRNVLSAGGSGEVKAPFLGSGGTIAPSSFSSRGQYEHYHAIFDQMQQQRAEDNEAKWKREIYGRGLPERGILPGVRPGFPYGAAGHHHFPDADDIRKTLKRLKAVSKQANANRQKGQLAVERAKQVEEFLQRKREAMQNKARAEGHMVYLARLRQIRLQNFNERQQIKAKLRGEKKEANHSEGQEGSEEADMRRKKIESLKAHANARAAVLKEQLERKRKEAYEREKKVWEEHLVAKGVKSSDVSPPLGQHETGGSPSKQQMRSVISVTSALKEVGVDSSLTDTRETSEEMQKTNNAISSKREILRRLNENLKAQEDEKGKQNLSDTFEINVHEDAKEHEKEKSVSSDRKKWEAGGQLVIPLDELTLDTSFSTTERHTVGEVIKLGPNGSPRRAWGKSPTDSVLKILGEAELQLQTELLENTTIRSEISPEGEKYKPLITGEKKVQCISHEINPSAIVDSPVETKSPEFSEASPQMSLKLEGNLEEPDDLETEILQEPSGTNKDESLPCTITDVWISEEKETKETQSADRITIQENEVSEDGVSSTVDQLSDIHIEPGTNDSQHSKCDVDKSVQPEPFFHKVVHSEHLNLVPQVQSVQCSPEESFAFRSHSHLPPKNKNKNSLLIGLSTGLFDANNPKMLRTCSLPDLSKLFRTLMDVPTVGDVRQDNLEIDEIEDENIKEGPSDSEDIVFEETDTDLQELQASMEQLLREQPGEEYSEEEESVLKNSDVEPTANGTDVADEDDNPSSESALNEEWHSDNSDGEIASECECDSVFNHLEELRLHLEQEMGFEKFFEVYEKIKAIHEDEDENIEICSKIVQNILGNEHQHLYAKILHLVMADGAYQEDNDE

[13] = target: T5, Serine/threonine-protein kinase Nek1 (Homo sapiens); conditions: at 1 µM
[14] = target: T6, Serine/threonine-protein kinase Nek2 (Homo sapiens) (UniProt P51955); conditions: at 0.1 µM
T6 sequence (whole entry): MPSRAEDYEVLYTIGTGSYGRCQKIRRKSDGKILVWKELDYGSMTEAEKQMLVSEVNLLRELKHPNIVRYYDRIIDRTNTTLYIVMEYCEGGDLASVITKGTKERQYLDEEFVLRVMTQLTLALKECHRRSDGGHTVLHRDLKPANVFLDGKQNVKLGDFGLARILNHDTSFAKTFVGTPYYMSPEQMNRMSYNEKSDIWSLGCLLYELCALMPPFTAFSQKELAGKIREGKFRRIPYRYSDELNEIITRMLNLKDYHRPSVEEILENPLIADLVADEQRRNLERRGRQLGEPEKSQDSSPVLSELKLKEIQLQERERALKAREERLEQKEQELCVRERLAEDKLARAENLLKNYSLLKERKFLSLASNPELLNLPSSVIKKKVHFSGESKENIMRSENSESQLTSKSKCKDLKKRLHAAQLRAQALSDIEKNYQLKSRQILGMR

[15] = target: T6, Serine/threonine-protein kinase Nek2 (Homo sapiens); conditions: at 1 µM
[16] = target: Serine/threonine-protein kinase Nek6 (Homo sapiens) (UniProt Q9HC98); conditions: at 0.1 µM
Chain of Serine/threonine-protein kinase Nek6 (Homo sapiens) (Q9HC98 whole entry): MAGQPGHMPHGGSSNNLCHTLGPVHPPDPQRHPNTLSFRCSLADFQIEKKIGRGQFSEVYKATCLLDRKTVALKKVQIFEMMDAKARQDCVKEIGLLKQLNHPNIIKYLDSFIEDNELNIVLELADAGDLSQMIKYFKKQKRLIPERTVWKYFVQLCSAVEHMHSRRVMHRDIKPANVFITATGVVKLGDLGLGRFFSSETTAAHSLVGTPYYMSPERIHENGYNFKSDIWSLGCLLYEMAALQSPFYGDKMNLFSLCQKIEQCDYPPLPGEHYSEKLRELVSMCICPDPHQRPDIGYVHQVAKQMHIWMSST

[17] = target: Serine/threonine-protein kinase Nek6 (Homo sapiens) (UniProt Q9HC98); conditions: at 1 µM
[18] = target: Serine/threonine-protein kinase Nek7 (Homo sapiens) (UniProt Q8TDX7); conditions: at 0.1 µM
Chain of Serine/threonine-protein kinase Nek7 (Homo sapiens) (Q8TDX7 whole entry, looked up): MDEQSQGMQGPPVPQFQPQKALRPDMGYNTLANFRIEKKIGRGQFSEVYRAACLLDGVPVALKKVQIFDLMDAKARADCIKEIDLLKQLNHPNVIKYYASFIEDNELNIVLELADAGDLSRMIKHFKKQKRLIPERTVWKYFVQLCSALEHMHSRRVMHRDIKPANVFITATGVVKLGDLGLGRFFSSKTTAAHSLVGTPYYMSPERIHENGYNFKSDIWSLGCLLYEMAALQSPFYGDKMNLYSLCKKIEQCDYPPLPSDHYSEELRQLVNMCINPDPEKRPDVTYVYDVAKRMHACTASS

[19] = target: Serine/threonine-protein kinase Nek7 (Homo sapiens) (UniProt Q8TDX7); conditions: at 1 µM
[20] = target: T7, Serine/threonine-protein kinase Nek9 (Homo sapiens) (UniProt Q8TD19); conditions: at 0.1 µM;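 note: reported value is the mean percent inhibition of NEK9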
T7 sequence (whole entry): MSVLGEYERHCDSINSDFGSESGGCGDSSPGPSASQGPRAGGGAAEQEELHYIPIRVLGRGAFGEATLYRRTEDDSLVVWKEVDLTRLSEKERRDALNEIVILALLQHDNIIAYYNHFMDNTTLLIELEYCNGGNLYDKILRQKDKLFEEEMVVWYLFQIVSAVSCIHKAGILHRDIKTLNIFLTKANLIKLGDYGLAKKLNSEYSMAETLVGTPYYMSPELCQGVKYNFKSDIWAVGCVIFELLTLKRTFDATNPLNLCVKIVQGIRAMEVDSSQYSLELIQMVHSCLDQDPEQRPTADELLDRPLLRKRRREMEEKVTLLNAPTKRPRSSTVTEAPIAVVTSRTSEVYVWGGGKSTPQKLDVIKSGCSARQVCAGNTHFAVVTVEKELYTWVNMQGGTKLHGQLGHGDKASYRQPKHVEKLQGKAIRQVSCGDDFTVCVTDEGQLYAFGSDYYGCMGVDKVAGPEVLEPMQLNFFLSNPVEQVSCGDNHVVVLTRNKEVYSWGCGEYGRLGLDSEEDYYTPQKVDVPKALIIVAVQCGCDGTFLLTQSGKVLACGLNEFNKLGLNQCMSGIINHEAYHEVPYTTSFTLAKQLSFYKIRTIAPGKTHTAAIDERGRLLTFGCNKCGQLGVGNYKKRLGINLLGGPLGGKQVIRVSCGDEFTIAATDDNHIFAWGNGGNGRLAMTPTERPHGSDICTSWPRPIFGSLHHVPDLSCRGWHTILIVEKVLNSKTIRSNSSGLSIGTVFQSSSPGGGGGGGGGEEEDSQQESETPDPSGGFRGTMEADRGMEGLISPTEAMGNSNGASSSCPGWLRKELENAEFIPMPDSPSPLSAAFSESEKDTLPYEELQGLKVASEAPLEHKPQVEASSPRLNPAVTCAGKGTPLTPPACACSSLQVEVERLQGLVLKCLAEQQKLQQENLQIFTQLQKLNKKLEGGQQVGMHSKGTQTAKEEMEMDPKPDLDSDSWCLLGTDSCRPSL

Chain of Sphingosine kinase 1 (Homo sapiens) (Q9NYA1 whole entry): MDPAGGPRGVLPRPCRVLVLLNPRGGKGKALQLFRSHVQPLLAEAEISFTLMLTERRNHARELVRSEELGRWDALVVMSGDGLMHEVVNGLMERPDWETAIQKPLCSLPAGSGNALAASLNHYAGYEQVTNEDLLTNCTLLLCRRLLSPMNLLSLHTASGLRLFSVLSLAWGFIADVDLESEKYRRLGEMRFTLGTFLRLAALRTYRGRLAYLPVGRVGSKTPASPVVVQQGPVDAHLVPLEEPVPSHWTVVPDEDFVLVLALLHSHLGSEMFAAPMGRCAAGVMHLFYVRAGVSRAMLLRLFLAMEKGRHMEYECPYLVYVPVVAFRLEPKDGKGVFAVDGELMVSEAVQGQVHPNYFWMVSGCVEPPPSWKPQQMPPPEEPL

`CS(=O)(=O)CCNCc1ccc(-c2ccc3ncnc(Nc4ccc(OCc5ccccc5)cc4)c3c2)o1` was tested, and the inhibition [1] was -3.83%, the inhibition [2] was -0.85% and the inhibition [3] was 0.16%. It also gave an inhibition [4] of 9.29%, an inhibition [5] of 3.86% and an inhibition [6] of 4.92%. It also gave an inhibition [7] of 3.98%, an inhibition [8] of 5.26% and an inhibition [9] of 5.3%. For the same compound, the inhibition [10] was 5.66%, the inhibition [11] was 4.6% and the inhibition [12] was 2.22%. For the same compound, the inhibition [13] was 2.22%, the inhibition [14] was 4.68% and the inhibition [15] was 3.32%. The inhibition [16] was 2.28%, the inhibition [17] was 3.11% and the inhibition [18] was 2.47%. For the same compound, the inhibition [19] was 3.65% and the inhibition [20] was 5.77%.
